PubChem BioAssay (Tox21)
Results filed as inconclusive are left out. Unmarked numbers belong to inactive results. The source made the active and inactive calls. Calls come from the whole dose curve; as a rule, active = well fitted cell-killing curve with a large enough effect in the repeat runs; inconclusive = weak or mixed curves, or effect the other way; inactive = no such curve, though single readings can be large or run the other way.

Assay: qHTS assay to identify small molecule agonists of the RXR signaling pathway - cell viability counter screen (AID 1159529); note: nearly all actives have a fitted effect of over 50% in size
Conditions: RXR-alpha-bla HEK293T viability, CellTiter-Glo, 16 h; series mostly up to 76.8 µM; activity change, negative = cytotoxicity: at the top concentration
Description: National Center for Advancing Translational Sciences [NCATS]
NIH Chemical Genomics Center [NCGC]
U.S. Environmental Protection Agency [EPA]
National Institutes of Environmental Health Sciences [NIEHS]
National Toxicology Program [NTP]
U.S. Food and Drug Administration [FDA]
The Retinoid X receptor (RXR), a nuclear hormone receptor expressed in liver, spleen, placenta, epidermis, central nervous system. These receptors are able to form homo and heterodimers with other nuclear receptors and due to this heterodimerizing ability, RXR functions as master regulators producing diverse physiological effects. Three subtypes of RXR exist; alpha, beta and gamma. Retinoid X receptor alpha (RXR-alpha) has potential roles in metabolic signaling pathways, skin alopecia, dermal cysts, cardiac development, insulin sensitization etc. Therefore screening environmental chemicals on RXR-alpha signaling can be used for the studies focused on such therapeutic applications. For quantification of RXR-alpha ligands signaling, GeneBLAzer RXR alpha-UAS-bla HEK 293T (Life Technologies, Carlsbad, CA) cells containing a beta-lactamase reporter-gene under control of Retinoid X receptor-alpha response element were used to screen Tox21 10K library. The cytotoxicity of the Tox21 compound library against the RXR-alpha HEK 293T cell line was tested in parallel by measuring cell viability using CellTiter-Glo assay (Promega Corporation, Madison, WI) in the same wells.
Tox21 Assay Protocol Summary:
RXR-alpha HEK 293T cells were dispensed at 2,000 cells/6 uL of assay medium containing 2% charcoal-stripped FBS using a Multidrop Combi (ThermoFisher Scientific, Waltham, MA) dispenser. The assay was performed in black wall/clear-bottom 1536-well plates (Greiner Bio-One North America Inc. Monroe, NC). Tetraoctyl ammonium bromide was used as a positive control in the cytotoxicity screen. After the assay plates were incubated at 37 C and 5% CO2 for 5 hr, 23 nL of compounds dissolved in DMSO, positive control or DMSO only were transferred to the assay plate by a Pintool station (Kalypsys, San Diego, CA). The assay plates were incubated at 37 C and 5% CO2 for 16 hr. One uL of LiveBLAzer B/G FRET substrate (Life Technologies) was added using a Flying Reagent Dispenser (FRD) (Aurora Discovery, San Diego, CA) and the plates were incubated at room temperature for 2 hr. Fluorescence intensity (405 nm excitation, 460/530 nm emission) was measured using an Envision plate reader (PerkinElmer, Shelton, CT). For cytotoxicity, 4 uL/well of CellTiter-Glo reagent was added into the assay plates using an FRD. After 30 min incubation at room temperature, the luminescence intensity was measured using a ViewLux plate reader (PerkinElmer).
% is set by controls: 0 for no effect and ±100 for the full control effect; potency is the fitted concentration of half-maximal effect.

Compound | activity change, negative = cytotoxicity | Potency
CO[C@H]1C=CO[C@@]2(C)Oc3c(C)c(O)c4c(O)c(c5c(c4c3C2=O)=NC2(CCN(CC(C)C)CC2)N=5)NC(=O)/C(C)=C\C=C/[C@H](C)[C@H](O)[C@@H](C)[C@@H](O)[C@@H](C)[C@H](OC(C)=O)[C@@H]1C | -10.3% | –
CCCCCCCCCCCCCCCCBr | 2.29% [at 15.8 µM] | –
Cc1oc(C)c(C(=O)Nc2ccccc2)c1C | -19.5% | –
C/C=C(\C)C(=O)OCCC(C)CCC=C(C)C (stereo not given) | 0.367% | –
Brc1cc(-c2ccc(Br)c(Br)c2Br)cc(Br)c1Br | – | 10.8 µM (active)
CCN(Cc1cccc(S(=O)(=O)O)c1)c1ccc(C(=C2C=CC(=[N+](CC)Cc3cccc(S(=O)(=O)[O-])c3)C=C2)c2ccccc2)cc1 | 11.8% [at 35.3 µM] | –
Cc1ccnc2ccccc12 | -14.3% | –
CCC(C)(O)CCC=C(C)C (stereo not given) | 6.14% | –
CCC(=O)Oc1ccc(/C(CC)=C(\CC)c2ccc(OC(=O)CC)cc2)cc1 | – | 54.9 µM (active)
O=C1OCCN1/N=C/c1ccc([N+](=O)[O-])o1 | 3.17% [at 35.3 µM] | –
O=C(O)c1cccnc1C(=O)O | -1.49% | –
O=C(/C=C/c1ccccc1)OCCCc1ccccc1 | -7.3% | –
CCC(C)=O | 7.26% | –
C=CCCCCCCCCCCCCCCCC | 6.72% [at 6.97 µM] | –
CO[Si](C)(OC)OC | 5.67% | –
Cc1cc(C(=C2C=CC(=Nc3ccc(S(=O)(=O)O)cc3S(=O)(=O)O)C=C2)c2ccc(Nc3ccc(S(=O)(=O)O)cc3)cc2)ccc1N | -0.88% [at 35.3 µM] | –
CCn1nc(C)c2c1C(=O)NCC(c1ccc(O)cc1)=N2 | -6.15% | –
Oc1ccc(Nc2ccccc2)cc1 | – | 30.9 µM (active)
CCCCOC(=O)CCS | 8.75% | –
C=CC(C)(O)CCCC(C)CCCC(C)CCCC(C)C (stereo not given) | 3.27% | –

Compound | activity change, negative = cytotoxicity | Potency
CC1(C)C(=O)N(Br)C(=O)N1Cl | -14.5% | –
CC(N)CN (stereo not given) | 26.3% | –
CCOc1cc(N)c(Cl)cc1C(=O)NCC1CN(Cc2ccc(F)cc2)CCO1 (stereo not given) | -15.6% [at 35.3 µM] | –
O=C(O)c1cccc(O)c1 | -0.786% | –
C=CC(C)(C)CC(=O)OC | 5.2% | –
CC(=O)CC(c1ccc([N+](=O)[O-])cc1)c1c(O)c2ccccc2oc1=O (stereo not given) | -20.8% [at 35.3 µM] | –
O=c1[nH]c2ccc(S(=O)CCN3CCC(Cc4ccc(F)cc4)CC3)cc2o1 (stereo not given) | -3.14% | –
C[N+](C)(C)CCOC(N)=O | 8.32% [at 35.3 µM] | –
CCCCCCCCCCCC(=O)[O][Sn]([CH2]CCC)([CH2]CCC)[O]C(=O)CCCCCCCCCCC | -18.4% [at 35.3 µM] | –
N#C[C@@H]1C[C@@H]2C[C@@H]2N1C(=O)[C@@H](N)C12CC3CC(CC(O)(C3)C1)C2 | -4.66% [at 35.3 µM] | –
CN1CCN(c2c(F)cc3c(=O)c(C(=O)O)cn4c3c2OCN4C)CC1 | 2.53% [at 15.8 µM] | –
CCCOCCOCCO | -10.3% | –
CCCCC(=O)O[C@]1(C(=O)CO)[C@@H](C)C[C@H]2[C@@H]3CCC4=CC(=O)C=C[C@]4(C)[C@@]3(F)[C@@H](O)C[C@@]21C | -25.7% | –
CCc1cccc(N(C)C(N)=Nc2cccc3ccccc23)c1 | -16.9% [at 35.3 µM] | –
Nc1ccc(C(=O)OCCCOC(=O)c2ccc(N)cc2)cc1 | 6.2% | –
O=C(Nc1ccc([N+](=O)[O-])cc1)Nc1ccc([N+](=O)[O-])cc1 | – | 0.952 µM (active)
C[C@]12CCC(=O)C=C1C=C[C@@H]1[C@@H]2CC[C@@]2(C)[C@H]1CC[C@@]21CCC(=O)O1 | 0.606% [at 35.3 µM] | –
CC1=NN(c2ccc(C(=O)O)cc2)C(=O)C1 | -0.421% | –
Nc1nccs1 | 1.32% | –
CCCCCCCC/C=C\CCCCCCCC(=O)OC | -3.37% | –
